Test results taken from PubChem BioAssay (Tox21).
“And” between values parts separate entries of the source, which are not always exact repeats. Identical values can stand only once. Some structures have more than one record in an assay (separate samples or runs), and their calls can disagree. The source made the active and inactive calls. Where a call stands in place of a potency, no number is given. Unless noted, the call rests on the fitted dose curve; in most records, active means well fitted curve in the direction sought with a large enough effect in the repeat runs; inconclusive means weak or mixed curves; inactive means no such curve, though single readings can be large; an effect the other way counts as inactive or inconclusive.

Columns and labels:
[1] = qHTS assay to identify small molecule antagonists of the glucocorticoid receptor (GR) signaling pathway - cell viability counter screen (AID 720693); further: nearly all actives have a fitted effect of over 55% in size; further: potency means the concentration at half of the fitted maximal effect
[2] = qHTS assay for identifying genotoxic compounds that show differential cytotoxicity against isogenic chicken DT40 cell lines with known DNA damage response pathways - wild type cell line (AID 743012); further: nearly all actives have a fitted effect of over 60% in size; further: potency means the concentration at half of the fitted maximal effect
Procedure, shortened: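 Quantitative HTS on parental DT40 cells: 40 h compound treatment at 37 C/5% CO2, with viability then determined by CellTiter-Glo luminescence. Values serve as the DNA repair-proficient reference for differential cytotoxicity.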

[3] = qHTS assay for identifying genotoxic compounds that show differential cytotoxicity against isogenic chicken DT40 cell lines with known DNA damage response pathways - Rev3 mutant cell line (AID 743014); further: nearly all actives have a fitted effect of over 55% in size; further: potency means the concentration at half of the fitted maximal effect
[4] = qHTS assay for identifying genotoxic compounds that show differential cytotoxicity against isogenic chicken DT40 cell lines with known DNA damage response pathways - Rad54/Ku70 mutant cell line (AID 743015); further: nearly all actives have a fitted effect of over 60% in size; further: potency means the concentration at half of the fitted maximal effect
[5] = qHTS assay to identify small molecule antagonists of the androgen receptor (AR) signaling pathway - cell viability counter screen (AID 743033; further: nearly all actives have a fitted effect of over 45% in size; further: potency means the concentration at half of the fitted maximal effect)
[6] = qHTS assay to identify small molecule antagonists of the androgen receptor (AR) signaling pathway using the MDA cell line - cell viability counter screen (AID 743041; further: nearly all actives have a fitted effect of over 45% in size; further: potency means the concentration at half of the fitted maximal effect)
Procedure, shortened: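 Same-well cytotoxicity was assessed by CellTiter-Fluor in MDA-kb2 AR-luc cells after 16 h of compound treatment under R1881 agonism.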

[7] = qHTS assay to identify small molecule antagonists of the thyroid receptor (TR) signaling pathway - cell viability counter screen (AID 743064); further: nearly all actives have a fitted effect of over 50% in size; further: potency means the concentration at half of the fitted maximal effect
Procedure, shortened: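 Fluorescence from CellTiter-Fluor, added after 23.5 h exposure at 37 °C, reported viability of GH3.TRE-Luc cells co-treated with compound and 1 nM T3. Measured in the same wells as the luciferase TR readout.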

[8] = system: thyroid hormone receptor (rat, GH3 cells); test: qHTS assay to identify small molecule agonists of the thyroid receptor (TR) signaling pathway (AID 743066; calls by dose curve)
[9] = qHTS assay to identify small molecule antagonists of the estrogen receptor alpha (ER-alpha) signaling pathway - cell viability counter screen (AID 743074; calls by dose curve;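 further: HEK293 cells carrying ER-alpha-UAS-bla reporter stimulated with 17beta-estradiol; nearly all actives have a fitted effect of over 45% in size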; further: potency means the concentration at half of the fitted maximal effect)
[10] = qHTS assay to identify small molecule antagonists of the estrogen receptor alpha (ER-alpha) signaling pathway using the BG1 cell line - cell viability counter screen (AID 743081);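 further: compound given together with 17beta-estradiol as the ER stimulus; nearly all actives have a fitted effect of over 45% in size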; further: potency means the concentration at half of the fitted maximal effect
Aromatase (Homo sapiens) = Aromatase (Homo sapiens) (UniProt P11511); test: qHTS assay to identify aromatase inhibitors (AID 743083); further: nearly all actives have a fitted effect of over 55% in size; further: potency means the concentration at half of the fitted maximal effect
[11] = qHTS assay to identify small molecule antagonists of the thyroid receptor (TR) signaling pathway (AID 743065); further: nearly all actives have a fitted effect of over 55% in size; further: potency means the concentration at half of the fitted maximal effect
Procedure, shortened: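 GH3.TRE-Luc rat pituitary cells (two TREs driving luciferase) were dosed with compound, then stimulated with 1 nM T3 (final) for 23.5 h at 37 C. ONE-Glo luminescence was the read-out, with CellTiter-Fluor fluorescence as the cytotoxicity counter-screen.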

[12] = target: Estrogen receptor (Homo sapiens) (UniProt P03372); test: qHTS assay to identify small molecule agonists of the estrogen receptor alpha (ER-alpha) signaling pathway (AID 743075; calls by dose curve;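 further: HEK293 GripTite cells with ER-alpha and UAS-driven beta-lactamase reporter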; further: potency means the concentration at half of the fitted maximal effect); details: HEK293 ER-alpha-UAS-bla, beta-lactamase FRET ratio, 18 h; activation: at 70.1 µM (top of the series)
[13] = target: Estrogen receptor (Homo sapiens) (UniProt P03372); test: qHTS assay to identify small molecule agonists of the estrogen receptor alpha (ER-alpha) signaling pathway using the BG1 cell line (AID 743079); details: BG1Luc4E2 cells, ERE-luciferase agonist, 22 h; further: nearly all actives have a fitted effect of over 20% in size; further: potency means the concentration at half of the fitted maximal effect
[14] = qHTS assay to identify small molecule antagonists of the estrogen receptor alpha (ER-alpha) signaling pathway using the BG1 cell line (AID 743080; calls by dose curve;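 further: BG1 cells stimulated with 17beta-estradiol alongside compound; nearly all actives have a fitted effect of over 25% in size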; further: potency means the concentration at half of the fitted maximal effect)
Procedure, shortened: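 Readout is ONE-Glo luminescence, taken 30 min at room temperature after reagent addition, preceded by a CellTiter-Fluor viability read; BG1-Luc-4E2 cells had received compound and 17beta-estradiol for 21.5 h at 37 C.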

[15] = target: Estrogen receptor (Homo sapiens) (UniProt P03372); test: qHTS assay to identify small molecule antagonists of the estrogen receptor alpha (ER-alpha) signaling pathway (AID 743069; active means well fitted curve in the direction sought with a large enough effect in the signal ratio in the repeat runs, not every such curve was filed as active; inconclusive means weak or mixed curves, or effect the other way; inactive means no such curve, though single readings can be large or run the other way; the % refers to the signal ratio)
Procedure, shortened: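 Reporter cells (ER-alpha-bla, HEK293 background) are conditioned overnight in stripped-serum medium (2% charcoal-stripped FBS). Compound and 17beta-estradiol exposure runs 18 hr at 37C, 5% CO2.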

[16] = target: Androgen receptor (Homo sapiens) (UniProt P10275); test: qHTS assay to identify small molecule agonists of the androgen receptor (AR) signaling pathway using the MDA cell line (AID 743040; further: nearly all actives have a fitted effect of over 20% in size)
Procedure, shortened: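 Human breast carcinoma MDA-kb2 reporter cells (MMTV-luc, AR/GR elements) were treated for 16 h at 37C in 0% CO2 following a 5 h settling period. Signal was quantified by ONE-Glo luminescence.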

[17] = target: Androgen receptor (Homo sapiens) (UniProt P10275); test: qHTS assay to identify small molecule antagonists of the androgen receptor (AR) signaling pathway using the MDA cell line (AID 743042)
Procedure, shortened: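 MDA-kb2 breast carcinoma cells carrying MMTV-luciferase (AR/GR responsive) were co-treated with compounds and the agonist R1881 for 16 h at 37C. Inhibition read as ONE-Glo luminescence; CellTiter-Fluor fluorescence measured in parallel for cytotoxicity.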

Sequence of Estrogen receptor (Homo sapiens) (P03372 whole entry, looked up): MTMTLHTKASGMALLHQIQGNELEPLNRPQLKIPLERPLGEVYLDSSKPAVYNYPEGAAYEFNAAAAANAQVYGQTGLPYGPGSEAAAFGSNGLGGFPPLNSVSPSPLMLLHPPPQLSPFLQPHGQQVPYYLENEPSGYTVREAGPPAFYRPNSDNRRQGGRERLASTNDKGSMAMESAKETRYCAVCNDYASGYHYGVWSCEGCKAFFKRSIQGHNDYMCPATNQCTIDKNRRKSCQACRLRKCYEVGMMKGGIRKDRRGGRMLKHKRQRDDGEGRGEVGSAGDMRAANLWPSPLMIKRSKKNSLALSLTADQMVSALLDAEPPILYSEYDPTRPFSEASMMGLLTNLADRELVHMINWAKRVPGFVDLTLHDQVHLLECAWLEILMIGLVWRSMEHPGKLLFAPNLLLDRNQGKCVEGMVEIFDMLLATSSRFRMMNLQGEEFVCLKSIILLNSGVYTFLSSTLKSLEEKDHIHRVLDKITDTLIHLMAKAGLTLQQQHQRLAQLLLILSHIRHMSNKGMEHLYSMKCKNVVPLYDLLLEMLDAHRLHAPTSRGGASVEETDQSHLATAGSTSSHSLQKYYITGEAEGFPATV
Sequence of Aromatase (Homo sapiens) (P11511 whole entry, looked up): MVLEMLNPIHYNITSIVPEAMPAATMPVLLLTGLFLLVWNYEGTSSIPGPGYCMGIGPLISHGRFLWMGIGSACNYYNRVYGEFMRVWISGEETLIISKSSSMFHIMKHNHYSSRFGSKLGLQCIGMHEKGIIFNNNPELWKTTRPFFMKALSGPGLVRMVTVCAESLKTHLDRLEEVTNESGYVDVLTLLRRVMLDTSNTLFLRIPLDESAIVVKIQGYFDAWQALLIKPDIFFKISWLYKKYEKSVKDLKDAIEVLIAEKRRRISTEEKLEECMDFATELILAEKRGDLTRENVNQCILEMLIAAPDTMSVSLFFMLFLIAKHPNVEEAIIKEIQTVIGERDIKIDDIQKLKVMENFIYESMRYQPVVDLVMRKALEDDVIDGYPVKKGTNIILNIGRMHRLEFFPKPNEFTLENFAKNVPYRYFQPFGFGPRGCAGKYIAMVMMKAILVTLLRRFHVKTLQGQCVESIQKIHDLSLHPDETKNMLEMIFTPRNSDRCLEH
Sequence of Androgen receptor (Homo sapiens) (P10275 whole entry, looked up): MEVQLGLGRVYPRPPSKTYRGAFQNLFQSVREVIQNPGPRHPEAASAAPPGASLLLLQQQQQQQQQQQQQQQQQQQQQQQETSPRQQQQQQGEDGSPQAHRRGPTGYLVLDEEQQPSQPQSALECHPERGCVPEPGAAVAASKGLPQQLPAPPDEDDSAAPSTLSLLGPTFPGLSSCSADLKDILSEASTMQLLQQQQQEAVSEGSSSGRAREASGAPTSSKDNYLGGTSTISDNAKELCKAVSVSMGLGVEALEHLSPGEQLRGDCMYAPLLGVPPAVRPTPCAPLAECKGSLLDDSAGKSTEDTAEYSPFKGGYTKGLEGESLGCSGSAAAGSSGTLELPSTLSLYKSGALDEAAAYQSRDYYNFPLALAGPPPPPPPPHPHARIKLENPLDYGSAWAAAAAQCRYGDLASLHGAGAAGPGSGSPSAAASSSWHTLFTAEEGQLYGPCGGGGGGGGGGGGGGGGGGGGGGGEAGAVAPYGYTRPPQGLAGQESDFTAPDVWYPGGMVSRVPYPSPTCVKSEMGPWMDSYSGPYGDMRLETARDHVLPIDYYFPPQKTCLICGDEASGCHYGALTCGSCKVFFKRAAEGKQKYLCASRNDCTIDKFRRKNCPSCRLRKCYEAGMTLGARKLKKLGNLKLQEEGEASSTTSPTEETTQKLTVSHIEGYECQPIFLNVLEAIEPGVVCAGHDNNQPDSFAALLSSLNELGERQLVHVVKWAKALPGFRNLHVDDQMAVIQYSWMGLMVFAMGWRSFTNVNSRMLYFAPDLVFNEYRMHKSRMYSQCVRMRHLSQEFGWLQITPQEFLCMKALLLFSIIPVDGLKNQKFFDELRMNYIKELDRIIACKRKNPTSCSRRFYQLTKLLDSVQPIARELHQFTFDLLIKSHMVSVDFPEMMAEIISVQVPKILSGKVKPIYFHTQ

Row | SMILES | Potency [1] | Potency [2] | Potency [3] | Potency [4] | Potency [5] | Potency [6] | Potency [7] | Potency [8] | Potency [9] | Potency [10] | Potency (Aromatase (Homo sapiens)) | Potency [11] | Potency [12] | activation ([13]; at 70.3 µM (top of the series)) | Potency [14] | Potency [13] | Potency [15] | Potency [16] | Potency [17] | activation ([13]; at 32.5 µM (top of the series))
1 | CCCC1O[C@@H]2C[C@H]3[C@@H]4CCC5=CC(=O)C=C[C@]5(C)[C@H]4[C@@H](O)C[C@]3(C)[C@]2(C(=O)CO)O1 (stereo partly drawn) | inactive | inactive | inactive and 48.6 µM (active) | inactive and 68.7 µM (active) and 54.5 µM (active) | inactive | inactive | inactive | inactive | inactive | inactive | inactive |  |  |  |  |  |  |  |  | 
2 | CCCCCCCCOc1ccccc1C(=O)Nc1ccc(C(=O)OCC[N+](C)(CC)CC)cc1 | 23.9 µM (active) | 11.9 µM (active) | 23.7 µM (active) | 26.6 µM (active) | inactive | inactive | 26.6 µM (active) |  | inactive | inactive | inactive | 26.6 µM (active) | inactive | -29.5% (inactive) | inactive |  |  |  |  | 
3 | CCCCCCCCCCCCc1ccc(O)cc1 | 21.9 µM (active) | 10.9 µM (active) | 7.7 µM (active) | 12.2 µM (active) | 34.7 µM (active) | 54.5 µM (active) | 13.7 µM (active) |  | 49 µM (active) |  | 48.6 µM (active) | 13.7 µM (active) | 3.09 µM [inconclusive] (active) |  |  | 0.969 µM (active) |  |  |  | 
4 | CCOC(=O)O[C@H](C)OC(=O)c1ccc2c(c1)cc(C(=O)NC1CCN(C(C)C)CC1)n2Cc1cc(-c2ccc(Cl)s2)on1 | 20.4 µM (active) | 6.41 µM (active) | 11.4 µM (active) | 11.4 µM (active) | 7.25 µM (active) | 57.1 µM (active) | 5.09 µM (active) |  | 45.8 µM (active) | inactive | 14.3 µM (active) | 4.54 µM (active) |  |  |  |  |  |  |  | 
5 | Cc1c(C)c2c(c(C)c1OC(=O)CCC(=O)O)CC[C@@](C)(CCC[C@H](C)CCC[C@H](C)CCCC(C)C)O2 | 26.8 µM (active) | inactive | inactive | inactive | inactive | inactive | 23.7 µM (active) | inactive | inactive | inactive | inactive | inactive |  |  |  |  |  |  |  | 
6 | CCN(C(=O)c1cc(C)cc(OC[C@H](C)Nc2ccncc2)c1)C(C)C | inactive | 19.1 µM (active) | 19.1 µM (active) | 17 µM (active) | inactive | inactive |  | inactive | inactive | inactive | inactive |  |  |  |  |  |  |  |  | 
7 | Cc1cc2c(cc1C(F)(F)F)N(C(=O)Nc1ccc(Oc3cccnc3C)nc1)CC2 | inactive | 1.24 µM (active) | 0.781 µM (active) | 22 µM (active) | inactive |  | inactive | inactive | inactive | inactive |  | 22 µM (active) | inactive |  |  |  | inactive |  |  | 
8 | NNc1nc(-c2ccc(N)cc2)cs1 | inactive | 17.2 µM (active) | 21.7 µM (active) | 10.9 µM (active) | inactive |  |  | inactive | inactive |  |  |  | inactive | -1.53% (inactive) | inactive |  |  |  |  | 
9 | C[n+]1cc2c3c(ccc2c2ccc4cc5c(cc4c21)OCO5)OCO3 | 6.74 µM (active) | 1.5 µM (active) | 2.11 µM (active) | 1.5 µM (active) |  | 26.6 µM (active) | 2.98 µM (active) |  | 10.7 µM (active) |  | 11.9 µM (active) | 2.66 µM (active) | 15.1 µM [inconclusive] (active) |  |  |  |  | inactive | 18.8 µM (active) | 
10 | CC(=O)N1CCN(c2ccc(OC[C@H]3CO[C@](Cn4ccnc4)(c4ccc(Cl)cc4Cl)O3)cc2)CC1 | inactive | 10.6 µM (active) and 3.86 µM (active) | 23.7 µM (active) and 4.33 µM (active) | 21.1 µM (active) and 6.11 µM (active) | inactive and 19.5 µM (active) |  | inactive and 21.7 µM (active) | inactive | inactive and 43.6 µM (active) | inactive | inactive | 26.6 µM (active) and 15.4 µM (active) | inactive |  | 13.3 µM (active) |  | inactive |  |  | 
11 | CC1=C(C(=O)OC(C)C)C(c2cccc([N+](=O)[O-])c2)C(C(=O)OC2CN(C(c3ccccc3)c3ccccc3)C2)=C(N)N1 (stereo not drawn) | 8.49 µM (active) | 18.8 µM (active) | 18.8 µM (active) | 13.3 µM (active) |  | inactive | 2.98 µM (active) |  | 23.9 µM (active) |  | 29.8 µM (active) | 2.98 µM (active) |  |  |  |  |  |  |  | 
12 | O=C(NO)C1(NS(=O)(=O)c2ccc(Oc3ccc(F)cc3)cc2)CCOCC1 | inactive | 54.5 µM (active) | 30.6 µM (active) | 30.6 µM (active) | inactive |  | inactive | inactive | inactive | inactive | inactive | inactive | inactive |  |  |  | inactive |  |  | 
13 | O=[N+]([O-])c1cc(Cl)c(Cl)c(Cl)c1Cl | inactive | inactive | inactive | inactive | inactive | inactive |  | inactive | inactive | inactive |  | 60.9 µM (active) |  |  |  |  |  |  |  | 
14 | CC1=C(/C=C/C(C)=C/C=C/C(C)=C/C=O)C(C)(C)CCC1 | 24.4 µM (active) | 13.6 µM (active) | 9.63 µM (active) | 12.1 µM (active) | 21.8 µM (active) |  | 7.65 µM (active) | inactive | 54.6 µM (active) | 60.8 µM (active) | 15.3 µM (active) | 8.58 µM (active) |  |  |  |  |  |  |  | 
15 | Cc1onc(-c2ccccc2Cl)c1C(=O)N[C@@H]1C(=O)N2[C@@H]1SC(C)(C)[C@@H]2C(=O)O | inactive | inactive | inactive | inactive |  | inactive |  |  | inactive | inactive | inactive |  | inactive |  | inactive |  | inactive |  |  | -4.31% (inactive)
